Pf Dd2 growth: Plasmodium falciparum Dd2 growth inhibition; P. falciparum Dd2 growth, SYBR Green, 72 h; Potency, µM (highest dose often 28.9 µM), for the others: at the top dose activity, negative = inhibition, most hits filed as inhibitors; actives 4.3% (n = 120,000); AID 1347417; active means well fitted inhibition curve with a large enough effect;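 further: plate controls were DMSO vehicle for no effect and reference drug for full effect; nearly all actives have a fitted effect of over 65% in size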
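Infected erythrocytes (Dd2, 0.3% parasitemia, 2.5% hematocrit final) are added to compound in RPMI-1640/Albumax II medium, grown 72 h at 37C in low oxygen, then lysed with saponin/Triton-X containing SYBR Green and read by fluorescence.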
* = called active by the depositor; [ ] = another dose, or the depositor's remark. Shown is part of a subset that was picked to be rich in hits. Potency means the concentration at half of the fitted maximal effect.

Results for O=C(NCc1cccnc1)c1nc(-c2cccc(C(F)(F)F)c2)c2ccccn12 ?
Pf Dd2 growth: 7.9µM*

What do the screens show for `O=C(NC1CCN(c2nc3ncccc3o2)CC1)c1ccccc1`?
Pf Dd2 growth: -12%[44.1 µM]

What do the screens show for `CC(C)NC(=O)[C@@H]1C[C@H](N)CN1S(=O)(=O)c1cccc2nsnc12`?
Pf Dd2 growth: 19%

How did CCc1cccc(CC)c1NC(=O)C1CCC(CNS(=O)(=O)c2cccc3nsnc23)CC1 (centres undefined) do in these assays?
Pf Dd2 growth: 3.2µM*

How did COc1ccc(NC(=O)Cn2cc(C(=O)c3ccccc3)c(=O)c3cc(OC)ccc32)c(OC)c1 do in these assays?
Pf Dd2 growth: 3%

Results for CC(C)NC(=O)N1CCC2(CC1)CN(C(=O)c1ccnc(N)c1)Cc1ccccc1O2 ?
Pf Dd2 growth: 7%

Results for COc1ccccc1-c1cc(C(=O)N2CCOCC2)nc2c1cnn2C ?
Pf Dd2 growth: 7%

What do the screens show for `O=C1CCN(C(=O)C2CCCC2)CCCC(c2nc(-c3ccccc3)no2)CCN1` (centres undefined)?
Pf Dd2 growth: inactive

What do the screens show for `COc1ccc2c(c1)nc1n2[C@@H](CNC2CCN(C(C)=O)CC2)COC1`?
Pf Dd2 growth: 27%[44.1 µM]

How did COCCNC(=O)CN1CN(c2ccccc2)C2(CCN(C(=O)C3CCCCC3)CC2)C1=O do in these assays?
Pf Dd2 growth: -21%

How did O=C(Nc1cc(Cl)cc(Cl)c1)c1ccn2nccc2c1 do in these assays?
Pf Dd2 growth: 5%[44.1 µM]

Results for COc1cccc([C@H]2CN(C(=O)c3c(-c4ccccc4)noc3C)C[C@@H]2N)c1 ?
Pf Dd2 growth: -20%

What do the screens show for `COc1cccc(CN2CCc3c(cc(C(=O)Nc4cc(OC)cc(OC)c4)n3C)C2)c1`?
Pf Dd2 growth: 8.9µM*

Results for COc1ccccc1Nc1c2c(nc3ccc(NC(=O)c4cccc(OC)c4OC)cc13)CCCC2 ?
Pf Dd2 growth: 5.6µM*

What do the screens show for `Oc1cccc(CN2CCCC23CCN(c2ccc(C(F)(F)F)cn2)CC3)c1`?
Pf Dd2 growth: 4.5µM*

What do the screens show for `COc1cncc(Nc2cnc3ccc(-c4ccc(OC)c(OC)c4)nn23)c1`?
Pf Dd2 growth: 0.89µM*

Results for COCCN1Cc2ccc(Nc3ccc(OC)cc3)nc2C(C)(C(=O)NCC2CC2)C1 (centres undefined) ?
Pf Dd2 growth: inactive

Results for COc1cc(CN2CCC3(CC2)CN(c2ccncn2)CC3CO)ccc1F (centres undefined) ?
Pf Dd2 growth: -13%

What do the screens show for `O=C(c1ccccn1)N1CCCN(c2cc(-c3ccc(Cl)cc3)[nH]n2)CC1`?
Pf Dd2 growth: inactive

Results for COc1ccc(-n2nc(C3CCCN(C(=O)c4cccc(Cl)c4)C3)[nH]c2=O)cc1 (centres undefined) ?
Pf Dd2 growth: inactive

What do the screens show for `COc1ccc(-c2onc(C)c2C(=O)NCc2cccc(Cl)c2)cc1`?
Pf Dd2 growth: -24%

Results for O=C(COc1ccccc1)N[C@@H]1C[C@H](Cn2cc(-c3cccnc3)nn2)[C@@H](O)[C@H]1O ?
Pf Dd2 growth: -2%

How did COc1ccc(-c2cn3cccnc3n2)cc1NC(=O)Nc1cc(C)ccc1C do in these assays?
Pf Dd2 growth: 11µM*

What do the screens show for `C[C@@H]1CN(C(=O)c2coc(COc3cccc(F)c3)n2)C[C@H](C)O1`?
Pf Dd2 growth: -4%

How did Fc1ccccc1OCCC1CCNC1 (centres undefined) do in these assays?
Pf Dd2 growth: -8%

What do the screens show for `COC1CN(c2ccc(C)cc2)C12CCN(C(=O)c1ccncc1)CC2` (centres undefined)?
Pf Dd2 growth: -25%

Results for Cc1noc(-c2ccccc2OC2CCN(S(C)(=O)=O)C2)n1 (centres undefined) ?
Pf Dd2 growth: 1%

Results for Cc1ccc(Cn2ccnc2SCC(=O)NCc2ccccc2)cc1 ?
Pf Dd2 growth: inactive

How did Cc1cc(C)c(NC(=O)Cn2ccn3nc4c(c3c2=O)CCCC4)c(C)c1 do in these assays?
Pf Dd2 growth: 22%

How did COCc1cc(C[C@@H]2C[C@H](NC(=O)c3ccco3)C2(C)C)no1 do in these assays?
Pf Dd2 growth: 10µM*

What do the screens show for `COc1cc(C)c2c(c1C)C[C@H](C(C)C(=O)N1CCN(CCO)CC1)CC2` (some centres undefined)?
Pf Dd2 growth: inactive

What do the screens show for `FC(F)Oc1ccccc1CN1CCCC12CCN(c1ncccn1)CC2`?
Pf Dd2 growth: inactive

What do the screens show for `CCN(CC)C(=O)CCc1c(C)nn(-c2cccc(C)c2)c1Oc1ccccc1`?
Pf Dd2 growth: -14%

What do the screens show for `C[C@H]1CCCN1C(=O)c1nnc(COc2ccc(C#N)cc2)n1-c1ccccc1`?
Pf Dd2 growth: -8%[44.1 µM]

How did O=C(NCc1cccs1)c1ccc(CSc2nc3ccncc3n2Cc2ccccc2F)cc1 do in these assays?
Pf Dd2 growth: 13µM*

What do the screens show for `CC(C)(C)CC(=O)N[C@H]1C[C@@H](Cc2cc(COc3ccccc3)on2)C1(C)C`?
Pf Dd2 growth: inactive

How did CC1(C(=O)NC2CCCCC2)Cc2ccccc2C(=O)N1Cc1ccc(F)cc1 (centres undefined) do in these assays?
Pf Dd2 growth: 19%

What do the screens show for `CCc1ccccc1N(C)C(=O)c1cc2c(Cl)nc3ccc(C)cc3c2s1`?
Pf Dd2 growth: 95%[5.79 µM]

Results for COc1ccc(Cn2c(C3CCN(C(=O)c4ccccc4Cl)CC3)n[nH]c2=O)cc1 ?
Pf Dd2 growth: inactive

Results for COc1ccc(C(=O)N2[C@@H]3CC[C@H]2CC(NC(=O)c2ccc(F)cc2)C3)cc1OC (some centres undefined) ?
Pf Dd2 growth: inactive

Results for Cc1noc(C)c1S(=O)(=O)N1CCC[C@H](n2c(=O)n(C)c3cccnc32)C1 ?
Pf Dd2 growth: inactive

Results for Cc1occc1-c1nc2ncccc2[nH]1 ?
Pf Dd2 growth: -13%[44.1 µM]

Results for COc1ccc(C2C(C(=O)Nc3ccccc3)=C(C)Nc3nc(SCC(=O)c4ccc(C)cc4)nn32)cc1 (centres undefined) ?
Pf Dd2 growth: 30%

What do the screens show for `CCC(C)Nc1ccc2nncn2n1` (centres undefined)?
Pf Dd2 growth: 0%

What do the screens show for `COc1ccc(N2Cc3c(NCCOc4ccccc4)ncnc3N(C)CC2=O)cc1`?
Pf Dd2 growth: -18%

How did COC(=O)c1c(-c2ccc(Cl)cc2)noc1N1CCN(c2ccc(F)cc2)CC1 do in these assays?
Pf Dd2 growth: -17%

How did COc1ccc(CNC(=O)C2(c3ccc(NC(C)=O)cc3)CCCCC2)cc1 do in these assays?
Pf Dd2 growth: -4%

How did COc1ccccc1CCNC(=O)c1ccc2c(c1)c(C)c(C)n2Cc1ccc(Cl)cc1 do in these assays?
Pf Dd2 growth: inactive

Results for COCCCn1c(C)cnc1C1CCN(C(=O)NC2CCCCC2)C1 (centres undefined) ?
Pf Dd2 growth: -14%

What do the screens show for `CN(C)C(=O)C1CN(C(=O)Nc2cccc(Cl)c2)CC12CCOCC2` (centres undefined)?
Pf Dd2 growth: -8%

From PubChem
